Screening results: PubChem BioAssay, National Center for Advancing Translational Sciences (NCATS)
Only some compounds are listed: those with a hit (about 17% of all), similar ones and a draw of the others.
HepG2 tox – kills HepG2 cells in TGF-b inhibitor counter-screen; 0.76% of 410,000 active; HepG2 CAGA-GFP viability, ATP luminescence, 18 h; AID 588856; Potency, µM (series often up to 46.1 µM), without a hit: at the top dose activity change, negative = cytotoxicity, most hits filed as cytotoxic
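CellTiter-Glo luminescence gave cytotoxicity after 18 hours at 37 degrees C. The cells were HepG2 CAGA-GFP in 1% FBS DMEM, stimulated with 500 pg/mL TGF-beta after compound addition. %Activity was normalised to no-cell wells (complete cell-killing) and DMSO (no toxicity), and curves were fitted and classified.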
ATXN viability – reduces viability in counter-screen for ATXN expression inhibitors; Potency, µM (titrated, usually from 56.7 µM), most hits filed as cytotoxic; S2 cells (HEK-293 line with an ATXN2-luciferase reporter) viability, CellTiter-Fluor protease fluorescence, 24 h; 0.49% of 400,000 active; AID 651635; also: nearly all actives have a fitted effect of over 40% in size
ATXN2 expr inh – ATXN2 expression inhibition; 0.72% of 360,000 active; AID 1745845; HEK-293 ATXN2-luciferase reporter, luminescence, 24 h; Potency, µM (highest dose often 57 µM), for inactives: at the highest dose activity change, negative = inhibition, actives largely listed as inhibitors; also: % is scaled to controls: 0 for no effect and ±100 for the full control effect; nearly all actives have a fitted effect of over 55% in size
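qHTS (up to 57 uM final) was run with 24 h compound exposure of reporter cells at 37 °C. Each well was multiplexed: SteadyGlo luminescence measured ATXN2-luciferase expression after a fluorogenic Gly-Phe-AFC viability readout (25 uM final).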
TGFb inhibitor – inhibitors of TGF-b signaling. HepG2 CAGA-GFP TGF-b/SMAD3 reporter, GFP fluorescence, 18 h; TGF-beta stimulated, 500 pg/mL final. Potency, µM (titrated, usually from 46.1 µM), without a hit: at the highest dose activity, negative = inhibition, actives largely listed as inhibitors. 1.2% of 410,000 active. AID 588855; also: % is scaled to controls: 0 for no effect and ±100 for the full control effect; nearly all actives have a fitted effect of over 65% in size
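TGF-beta reporter screen: HEPG2 CAGA-GFP, 1% FBS, 500 pg/mL TGF-beta final, 18 h; per-cell GFP summed per well; curves fitted and categorized by class.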
TDP1 cell noCPT – qHTS for Inhibitors of human tyrosyl-DNA phosphodiesterase 1 (TDP1): qHTS in cells in absence of CPT; 15% of 420,000 active; DT40 Tdp1-/- hTDP1 cells, no CPT, ATP luminescence, 48 h; Potency, µM (highest dose often 46.2 µM), for inactives: at the highest dose activity change, negative = growth inhibition, hits mostly inhibitors; also: % is scaled to controls: 0 for no effect and ±100 for the full control effect; nearly all actives have a fitted effect of over 55% in size
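Compound effects on proliferation are scored in DT40 Tdp1-/-;hTDP1 cells in the absence of CPT. ATP levels (CellTiter-Glo luminescence) are recorded after a ≥48 hr, 37 °C incubation.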
DT40 TDP1 CPT – DT40-hTDP1 cell growth loss with CPT | 12% of 420,000 active | chicken DT40 Tdp1-/-;hTDP1 cells + 20 nM CPT, ATP luminescence, 48 h | Potency, µM (titrated, usually from 46.2 µM), for inactives: at the top dose activity change, negative = growth inhibition, hits mostly inhibitors; also: % is scaled to controls: 0 for no effect and ±100 for the full control effect; nearly all actives have a fitted effect of over 55% in size
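Chicken DT40 Tdp1-/- cells complemented with human TDP1, 400 cells/well, exposed to compounds plus 20 nM camptothecin for at least 48 h at 37 C; viability read as ATP content by CellTiter-Glo luminescence.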
The depositor's hits bear a star; [ ] = remark or other dose. Calls follow the shape of the dose curve; as a rule, active = well fitted curve in the direction sought with a large enough effect; inconclusive = small, poorly fitted or top-dose-only effect, or another doubt; inactive = no such curve, though single readings can be large; an effect the other way counts as inactive or inconclusive. Potency is read from the fitted curve at half-maximal effect.

Results for COc1cc(=O)n2c(c1C(=O)NCc1nccs1)CCN(Cc1ccccc1F)CC2 ?
ATXN viability: inactive; TDP1 cell noCPT: -14.5%; DT40 TDP1 CPT: -2.6%

What do the screens show for `O=C(CN1C(=O)NC2(CCCCCC2)C1=O)NCc1ccccc1`?
HepG2 tox: -3.4%; ATXN viability: inactive; ATXN2 expr inh: 12.3%; TGFb inhibitor: 2.8%; TDP1 cell noCPT: -20.2%; DT40 TDP1 CPT: -36.5%

How did Cc1nc(N2CCN(C(=O)c3ccco3)CC2)c2c3c(sc2n1)CC(C)CC3 (centres undefined) do in these assays?
HepG2 tox: -15.1%; ATXN viability: inconclusive; TGFb inhibitor: inconclusive; TDP1 cell noCPT: 16.4µM*; DT40 TDP1 CPT: 20.6µM*

What do the screens show for `O=C(c1cc2n(n1)C(C(F)(F)F)CC(c1ccco1)N2)N1CCc2ccccc2C1` (centres undefined)?
HepG2 tox: -0.8%; ATXN viability: inactive; ATXN2 expr inh: -6.1%; TGFb inhibitor: inconclusive; TDP1 cell noCPT: 18.4µM*; DT40 TDP1 CPT: inconclusive

How did c1ccc(COc2cccc(-c3cc4nc(NCCOc5ccccc5)ccn4n3)c2)cc1 do in these assays?
HepG2 tox: -28.9%; ATXN viability: inactive; ATXN2 expr inh: 5.0%; TGFb inhibitor: inconclusive; TDP1 cell noCPT: inconclusive; DT40 TDP1 CPT: inconclusive

What do the screens show for `Cc1c(C=O)cnn1CCC(=O)O`?
HepG2 tox: 7.5%; ATXN viability: inactive; ATXN2 expr inh: 2.9%; TGFb inhibitor: 7.9%; TDP1 cell noCPT: -1.2%; DT40 TDP1 CPT: 1.8%

How did CCC(C)[C@H]1CNC(=S)N1CCC12CC3CC(CC(C3)C1)C2 (some centres undefined) do in these assays?
HepG2 tox: -4.2%; ATXN viability: inconclusive; ATXN2 expr inh: inconclusive; TGFb inhibitor: 12.2%; TDP1 cell noCPT: 14.6µM*; DT40 TDP1 CPT: 16.4µM*

How did O=C(Nc1ccccc1)c1nnsc1S(=O)c1ccc(Cl)cc1 (centres undefined) do in these assays?
HepG2 tox: -88.6%; ATXN viability: inconclusive; ATXN2 expr inh: inconclusive; TGFb inhibitor: inconclusive; TDP1 cell noCPT: 0.82µM*; DT40 TDP1 CPT: 0.581µM*

How did COc1ccc(NC(=S)N2CCC3CC2c2cc(-c4ccc5c(c4)OCO5)ccc23)c(OC)c1 (centres undefined) do in these assays?
HepG2 tox: -34.2%; ATXN viability: inconclusive; ATXN2 expr inh: -26.9%; TGFb inhibitor: -23.0%; TDP1 cell noCPT: inconclusive; DT40 TDP1 CPT: inconclusive

What do the screens show for `Cc1nn(Cc2ccccc2Cl)c2sc(C(=O)Nc3ccccc3N3CCOCC3)cc12`?
HepG2 tox: -4.0%; ATXN viability: inactive; ATXN2 expr inh: -25.1%; TGFb inhibitor: 15.1%; TDP1 cell noCPT: inconclusive; DT40 TDP1 CPT: 10.3µM*

What do the screens show for `COc1ccc(C(=O)NC(=S)Nc2ccc(N3CCOCC3)c(Cl)c2)cc1[N+](=O)[O-]`?
HepG2 tox: 1.4%; ATXN viability: inconclusive; ATXN2 expr inh: -16.6%; TGFb inhibitor: -12.5%; TDP1 cell noCPT: 20.6µM*; DT40 TDP1 CPT: 13µM*

What do the screens show for `ON/C=N/C(=S)Nc1ncc(C(F)(F)F)cc1Cl`?
HepG2 tox: -16.8%; ATXN viability: inactive; ATXN2 expr inh: -5.2%; TGFb inhibitor: inconclusive; TDP1 cell noCPT: 11.6µM*; DT40 TDP1 CPT: 14.6µM*

How did Cc1cc(/C=C2\SC(N)=NC2=O)c(C)n1-c1ccc(F)cc1 do in these assays?
HepG2 tox: 12.6µM*; ATXN viability: inactive; ATXN2 expr inh: 17.1%; TGFb inhibitor: -10.3%; TDP1 cell noCPT: inconclusive; DT40 TDP1 CPT: -17.3%

Results for COC(=O)c1ccccc1C(=O)N1CCOc2ccc(CN3CCN(c4ccccn4)CC3)cc2C1 ?
ATXN viability: inactive; TDP1 cell noCPT: -11.3%; DT40 TDP1 CPT: 1.9%[9.04 µM]

How did CCOC(=O)c1cc(NC(=O)/C=C\C(=O)O)ccc1Cl do in these assays?
HepG2 tox: -0.5%; ATXN viability: inactive; ATXN2 expr inh: -26.4%; TGFb inhibitor: -18.9%; TDP1 cell noCPT: -0.7%; DT40 TDP1 CPT: -10.7%

Results for N#C/C(=C\Nc1ccc2cn[nH]c2c1)c1nc(-c2ccccc2)cs1 ?
HepG2 tox: -13.7%; ATXN viability: inactive; ATXN2 expr inh: -22.5%; TGFb inhibitor: 0.0%; TDP1 cell noCPT: 16.4µM*; DT40 TDP1 CPT: inconclusive

What do the screens show for `CC1(C2CC2)NC(=O)N(CC(=O)NCC(=O)Nc2ccc(F)c(F)c2F)C1=O` (centres undefined)?
HepG2 tox: -3.1%; ATXN viability: inactive; ATXN2 expr inh: -14.2%; TGFb inhibitor: 3.3%; TDP1 cell noCPT: 2.2%; DT40 TDP1 CPT: -21.0%

Results for C=CCC(C(=O)Oc1c(C(C)(C)C)cc(C)cc1C(C)(C)C)c1ccccc1 (centres undefined) ?
HepG2 tox: -6.2%; ATXN viability: inactive; ATXN2 expr inh: 6.3%; TGFb inhibitor: 1.3%; TDP1 cell noCPT: inconclusive; DT40 TDP1 CPT: -27.5%

What do the screens show for `CCN(CC)C(=O)c1[nH]cnc1C(=O)Nc1ccc(OC)cc1`?
HepG2 tox: 13.8%; ATXN viability: inactive; ATXN2 expr inh: -1.4%; TGFb inhibitor: 3.8%; TDP1 cell noCPT: -6.3%; DT40 TDP1 CPT: -11.7%

Results for CCN(CC)C(=O)Cn1cc(C(=O)C(=O)N2CCN(c3ccc(OC)cc3)CC2)c2ccccc21 ?
HepG2 tox: -1.0%; ATXN viability: inactive; ATXN2 expr inh: -0.2%; TGFb inhibitor: 2.5%; TDP1 cell noCPT: 8.9%; DT40 TDP1 CPT: -12.9%

Results for Cc1c(-c2nsc(NC(=O)c3ccc(Cl)cc3)n2)nnn1-c1ccc(C(C)C)cc1 ?
HepG2 tox: -54.3%; TGFb inhibitor: inconclusive; TDP1 cell noCPT: 9.2µM*; DT40 TDP1 CPT: 10.3µM*

What do the screens show for `Clc1ccc2c(NCc3ccco3)ncnc2c1`?
HepG2 tox: -3.4%; ATXN viability: inactive; ATXN2 expr inh: -11.3%; TGFb inhibitor: -29.8%; TDP1 cell noCPT: 13µM*; DT40 TDP1 CPT: 14.6µM*

How did Cc1cc(N2CCN(C(=O)c3ccco3)CC2)nc(-c2ccccc2)n1 do in these assays?
HepG2 tox: -34.2%; ATXN viability: inactive; ATXN2 expr inh: -17.7%; TGFb inhibitor: -9.7%; TDP1 cell noCPT: 18.4µM*; DT40 TDP1 CPT: inconclusive
